# Bioassay records as filed in PubChem.
# D1 ag – human D1 receptor agonism; P21728; HEK293 T-REx D1 cells, calcium flux, agonist mode; activation, % at 2 µM; 360,000 compounds, 1% hits; also: 0% is about no effect
# Target sequence (P21728 whole entry, looked up): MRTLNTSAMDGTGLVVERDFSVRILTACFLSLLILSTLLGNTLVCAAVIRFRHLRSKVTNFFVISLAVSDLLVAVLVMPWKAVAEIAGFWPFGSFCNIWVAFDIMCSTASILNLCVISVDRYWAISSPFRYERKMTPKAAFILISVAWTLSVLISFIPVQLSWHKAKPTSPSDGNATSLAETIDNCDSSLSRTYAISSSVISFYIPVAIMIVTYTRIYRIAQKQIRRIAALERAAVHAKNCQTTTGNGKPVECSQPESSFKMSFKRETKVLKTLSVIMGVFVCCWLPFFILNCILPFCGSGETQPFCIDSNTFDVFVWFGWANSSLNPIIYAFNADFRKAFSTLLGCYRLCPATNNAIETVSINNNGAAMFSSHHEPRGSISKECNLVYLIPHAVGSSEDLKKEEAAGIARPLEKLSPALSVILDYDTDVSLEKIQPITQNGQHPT
#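 Inducible HEK293 T-REx D1 cells, force-coupled to calcium signalling, were plated at 4000 cells/well with tetracycline and held overnight at 30 C. After no-wash calcium dye loading, compound-evoked calcium rise over 180 s flagged agonists.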
# TRHR ag – activates the human TRH receptor | AID 493084 | activation, % at 2 µM | TRHR cells, calcium flux fluo-8, FDSS agonist mode | P34981 | 360,000 compounds, 0.18% hits; also: 0% is about no effect
#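 TRHR-expressing cells, plated overnight in medium with 10% serum, were loaded with fluo-8 calcium dye at room temperature. After a 10 s baseline, library compound was pin-added and calcium release was recorded kinetically (ex 480/em 530) as agonist response.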
# D1 antag – blocks dopamine activation of the human D1 receptor; activity change, negative = inhibition, % at 10 µM; P21728; HEK293 TREx D1 cells, calcium flux, dopamine EC80; stronger effect = lower value; 360,000 compounds, 3.2% hits; in the data active = activity change below about -30%; also: % is scaled to controls: 0 for no effect and ±100 for the full control effect
#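 Tetracycline-induced HEK293 T-REx cells with force-coupled D1 receptor were loaded with a no-wash calcium dye. Compound was added after a 10 s baseline and read kinetically for 180 s; EC80 dopamine was then added and calcium flux followed another 180 s.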
# TRHR PAM – allosterically enhances the human TRH receptor; P34981; TRHR cells, fluo-8 calcium fluorescence, EC20 TRH enhancement; enhancement, % at 2 µM; 360,000 compounds, 0.66% hits; in the data active = enhancement above about 30%; also: 0% is about no effect
#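 Enhancer read-out: after compound pinning and an initial kinetic agonist-mode read, an EC20 of TRH (10 nM final) was injected and fluo-8 calcium signal (Ex 480/Em 530) followed at 1 s/cycle for 100 cycles in TRHR-expressing cells.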
# D1 PAM – potentiators of human D1 dopamine receptor; P21728; HEK293 TREx D1 cells, calcium flux, dopamine EC20 potentiation; potentiation, % at 10 µM; 360,000 compounds, 0.036% hits; AID 504651; in the data active = potentiation above about 30%; also: 0% is about no effect
# * hit, by the source's call; ! = a repeat was not active. An excerpt weighted towards active compounds, which were near 4.7% of everything screened. Rule as the data show it, unless noted: active = activation above about 30%; inactive = the rest.
SMILES,D1 ag,TRHR ag,D1 antag,TRHR PAM,D1 PAM
O=C(NCCN1CCOCC1)c1ccc(Cl)c(S(=O)(=O)N2CCCCC2)c1,2.7,0.4,-35.6*,-0.2,6.5
CCOc1ccc(C(=O)OCc2cc(=O)n3cc(C)sc3n2)cc1,2.8,0.4,-3.5,1.7,-2.6
CCN(CCO)C(=O)C(c1ccccc1)c1ccccc1,2.3,-1.8,-58.6*,8.6,-4.3
O=C(c1ccc(Br)o1)N1CCN(Cc2ccc3c(c2)OCO3)CC1,1.0,0.0,1.1,4.4,3.0
Cc1cc(=O)n(CC(=O)N2CCCc3ccccc32)c2c1c(C)nn2-c1cccc(F)c1,4.6,0.4,19.0,2.5,-1.7
CC(=O)Nc1ccc(S(=O)(=O)N(Cc2ccccc2)Cc2ccccc2)cc1,-0.5,-0.9,-24.4,-6.5,-0.9
Cc1ccc2nc(NCCc3ccc(Cl)cc3)c3nncn3c2c1,1.9,0.5,-61.5*!,8.0,-4.5
Cc1c(Cl)cccc1-n1nc(C)c2c(C)cc(=O)n(CC(=O)N3CCCc4ccccc43)c21,3.3,0.4,26.0,-5.8,-4.4
O=C(Cc1ccc(Br)cc1)Nc1ncc([N+](=O)[O-])s1,21.1,7.4,-25.2,6.8,-1.9
COC(=O)c1cnc(NCc2ccc(F)cc2)c2ccccc12,-0.9,0.2,9.2,5.1,-2.1
COc1ccc(Cl)cc1NC(=O)CN1CCC(n2nnc3cc(C)ccc32)CC1,1.8,-0.4,-37.4*,0.1,-7.5
COc1ccc(OC)c(C2Nc3c(C)cc(C)cc3-c3cc(C)nn32)c1 (stereo not given),1.9,-0.5,-6.1,0.5,-2.9
CCOc1ccc(/C=C/c2nc(C#N)c(NCCc3ccccc3)o2)cc1,2.4,0.7,-36.7*,-5.0,0.7
Cc1ccccc1-n1c(CSC(=N)N)nc2ccccc2c1=O,1.5,0.0,-41.5*,5.3,1.5
O=C(CN1CCCCCCC1)N/N=C/c1ccc([N+](=O)[O-])o1,-1.0,0.4,0.0,-0.9,-3.3
Cc1ccc(C(C)C)c(OCCCn2c(=O)oc3ccccc32)c1,33.1*,2.8,4.7,1.4,-1.9
Nc1c(C(=O)O)nnn1Cc1ccccc1,-0.4,1.2,4.8,-1.8,-0.3
COc1ccc(C2=NCCc3cc(OC)c(OC)cc32)cc1OC,1.7,-0.6,8.7,2.9,-2.7
CCCCCCCCCC[N+](C)(C)CC/C=C1/c2ccccc2Sc2ccc(Cl)cc21,53.1*,1.4,5.8,7.7,-4.5
CC(=O)Oc1ccc2c(c1)Oc1cc(OC(C)=O)ccc1C21OC(=O)c2ccccc21,833.5*,105.6*,4.3,-19.5,-1.2
COc1ccc(OC)c(/C=C2\SC(=S)N(C(C(=O)O)c3ccccc3)C2=O)c1 (stereo not given),35.1*,-0.8,-2.4,4.1,-2.3
Cc1cc(C)nc(NC2=NCC(=O)N2c2ccc3c(c2)OCCO3)n1,-0.5,0.0,-83.9*,3.6,-2.5
Cc1nn(C(=O)COc2ccc(Cl)cc2)c(C)c1Sc1ccccc1,12.3,-0.5,-37.0*,-4.6,-4.3
CCc1nnc(SCC(=O)Nc2ccc(Cl)cc2F)c2cc3occc3n12,0.9,0.1,7.5,2.7,-1.4
O=C(O)CC/C(=N/NC(=O)CNC(=O)C(c1ccccc1)c1ccccc1)c1ccccc1,3.6,-1.3,-34.1*,-3.3,-9.6
CCCCOc1ccc(S(=O)(=O)N2CCN(c3ccccc3OCC)CC2)cc1,9.2,0.1,-17.2,32.2*,-2.3
CC(OC(=O)C(C)N1C(=O)C2C3C=CC(C4CC34)C2C1=O)C(=O)c1ccccc1 (stereo not given),9.9,0.8,-38.4*,15.1,1.6
O=C(O)CCC(=O)N1CCN(c2nc(-c3ccccc3)c3cc(Br)ccc3n2)CC1,0.3,0.0,9.7,5.6,-1.4
CCCOc1cccc(C2c3c(oc4ccccc4c3=O)C(=O)N2c2nncs2)c1 (stereo not given),22.0,-1.0,-7.2,10.9,-3.4
